Activity calls are given as the source filed them. Calls come from the whole dose curve; as a rule, active = well fitted curve in the direction sought with a large enough effect; inactive = no such curve, though single readings can be large or run the other way.
Biological target: Epidermal growth factor receptor (Homo sapiens) (UniProt P00533)
Assay: Assay for Inhibitors of the ERK Signaling Pathway using a Homogeneous Screening Assay: EGFR L858R Kinase Inhibition
Conditions: EGFR L858R kinase biochemical inhibition assay; series mostly up to 65.8 µM; activity, negative = inhibition: at the top concentration
Excerpt: qHTS Assay for Inhibitors of the ERK Signaling Pathway using a Homogeneous Screening Assay
NIH Chemical Genomics Center [NCGC]
NIH Molecular Libraries Screening Centers Network [MLSCN]
Assay Submitter (PI): Dr. Wei Zheng, NCGC/NIH
The Ras/extracellular-signal-regulated kinase (ERK) mitogen activated protein (MAP) kinase signaling pathway (ERK1/2 cascade) plays is a key role in transmitting signals from the cell surface to the nucleus (Nishida and Gotoh 1993; Chang and Karin, 2001). The cascade is initiated by the small G-protein Ras, which recruits Raf […], where activation occurs. Alternatively, this pathway can be activated by elevating intracellular cAMP.
Activation of the ERK pathway is essential in increased cell division and cell survival. Sustained and constitutive activation of the ERK pathway, however, has been linked to uncontrolled cell proliferation, increased cell survival, and tumor progression. Thus, the ERK has been as an attractive target for cancer chemotherapy in the past few years (Sebolt-Leopold and Herrera, 2004). Given its physiological and pathological importance, assessment of ERK phosphorylation has been broadly performed in both basic research and drug discovery. Most assays for the measurement of ERK phosphorylation use the antibody-based detection methods, such as western blot and ELISA. These assays require multiple reagent additions with cell wash steps and are not suitable for high-throughput screening.
The current cell-based ERK phosphorylation assay was performed using AlphaScreen platform. AlphaScreen is a two bead-based proximity-dependent chemical energy transfer luminescent assay platform. The assay reagents (ERK SureFire(TM) kit) were supplied from TGR BioSciences (Australia). […]
The HTRF kinase assay (components supplied as kit by Cisbio) was chosen for the EGFR and EGFR mutant enzyme assays that applied the time resolved fluorescence resonance energy transfer (TR-FRET) principle. […]

Epidermal growth factor receptor (Homo sapiens), sequence (P00533 whole entry L858R, looked up): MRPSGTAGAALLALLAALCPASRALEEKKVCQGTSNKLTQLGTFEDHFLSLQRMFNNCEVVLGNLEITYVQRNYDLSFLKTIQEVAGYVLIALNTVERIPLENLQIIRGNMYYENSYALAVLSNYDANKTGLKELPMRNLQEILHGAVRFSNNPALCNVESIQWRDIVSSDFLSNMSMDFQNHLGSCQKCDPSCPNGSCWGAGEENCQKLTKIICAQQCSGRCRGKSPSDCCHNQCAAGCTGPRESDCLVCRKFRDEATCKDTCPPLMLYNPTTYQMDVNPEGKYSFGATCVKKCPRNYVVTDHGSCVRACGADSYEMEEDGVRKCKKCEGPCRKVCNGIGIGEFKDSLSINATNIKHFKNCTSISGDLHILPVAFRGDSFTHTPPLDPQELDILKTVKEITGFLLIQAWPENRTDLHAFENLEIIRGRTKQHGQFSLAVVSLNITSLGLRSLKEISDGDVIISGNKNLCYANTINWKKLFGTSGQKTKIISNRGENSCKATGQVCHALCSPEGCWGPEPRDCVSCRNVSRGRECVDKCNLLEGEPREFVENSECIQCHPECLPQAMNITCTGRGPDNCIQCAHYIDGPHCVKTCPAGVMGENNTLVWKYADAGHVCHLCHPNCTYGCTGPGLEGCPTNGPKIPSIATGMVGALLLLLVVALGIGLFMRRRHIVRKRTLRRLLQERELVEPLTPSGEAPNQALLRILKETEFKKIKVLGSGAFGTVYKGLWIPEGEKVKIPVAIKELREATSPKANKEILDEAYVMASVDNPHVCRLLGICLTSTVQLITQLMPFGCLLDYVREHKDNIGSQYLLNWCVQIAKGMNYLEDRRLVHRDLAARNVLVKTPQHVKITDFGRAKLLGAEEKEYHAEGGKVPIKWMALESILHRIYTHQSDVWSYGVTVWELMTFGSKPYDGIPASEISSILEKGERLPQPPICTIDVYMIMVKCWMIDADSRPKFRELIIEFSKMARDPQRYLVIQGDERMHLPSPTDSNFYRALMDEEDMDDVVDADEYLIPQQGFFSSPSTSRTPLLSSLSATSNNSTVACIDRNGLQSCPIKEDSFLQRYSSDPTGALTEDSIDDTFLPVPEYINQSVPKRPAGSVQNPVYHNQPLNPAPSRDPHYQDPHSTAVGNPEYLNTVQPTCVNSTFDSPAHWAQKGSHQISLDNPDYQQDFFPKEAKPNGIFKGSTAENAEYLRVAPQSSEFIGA

| Structure (SMILES) | activity, negative = inhibition |
| --- | --- |
| CCn1nc(-c2ccccc2)nc2c(=O)n(C)c(=O)nc1-2 | -0.966% [at 21.9 µM] (inactive) |
| CN1CCN(c2cccc3c2C(=O)c2ccccc2C3=O)CC1 | 8.93% (inactive) |
| Cc1nc2c(=O)n(C)c(=O)nc-2n(C)n1 | 11.6% (inactive) |
